This is part of a sample that, as a whole, favours compounds with a hit. Of some 83,000 tested, about 20% had one in any assay.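 Percent growth is the endpoint: 0 to 100 indicates growth inhibition (40 means 60% inhibition), 0 means no net growth, and negative values indicate cell death.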 Activity calls are given as the source filed them. The calls were made as follows: active = growth percent below 10; inactive = the rest.
Test system: OVCAR-5 ovarian
Assay: NCI-60 one-dose screen, 48 h (100 = growth as untreated, 0 = no growth, -100 = all killed)
Settings: 10 µM unless noted

| Compound | growth |
| --- | --- |
| NC(=O)N1CCOCC1 | 108% (inactive) |
| N#Cc1ccc(OC(=O)Nc2c(Cl)cc(Cl)cc2Cl)cc1 | 103% (inactive) |
| CCOC(=O)/C(C)=C\c1ccc(OC)c(OC)c1 | 99.3% (inactive) |
| O=S(Cc1ccccc1)/C(=C/NC(=S)Nc1ccccc1)c1ccccc1 (centres undefined) | 99% (inactive) |
| C/C(=N\O)c1ccccn1 | 106% (inactive) |
| CC(C)NC(=O)OCc1c(COC(=O)NC(C)C)c(-c2ccc(Cl)cc2)n2c1CCC2 | 85.1% (inactive) |
| CC(=O)NNC(=S)/N=C\C(C(=O)c1ccccc1)=C(/O)c1ccccc1 | 97.2% (inactive) |
| C=CCS(C)(=O)=O | 101% (inactive) |
| O=C(NCc1ccccc1)c1cccc([N+](=O)[O-])c1 | 116% (inactive) |
| c1ccc(-c2ccc3ccccc3c2)cc1 | 99.6% (inactive) |
| Cc1ccccc1NC(=O)Oc1ccc(Cl)cc1C(=O)c1ccccc1 | 105% (inactive) |
| CCC(C)c1c(N)n(S(=O)(=O)c2ccc(C)cc2)oc1=O (centres undefined) | 99.1% (inactive) |
| O=Cc1c(O)c2ccccc2[nH]c1=O | 98.5% (inactive) |
| COC(=O)c1ccccc1C(=O)c1c(C)cc(C)cc1C | 101% (inactive) |
| N=C(N)c1nn(C2OC(CO)C(O)C2O)c2nc[nH]c(=O)c12 (centres undefined) | 30.2% (inactive) |
| COc1cccc(C(=O)O)c1OC | 85.9% (inactive) |
| O=C(O)c1cc(I)ccc1O | 97.5% (inactive) |
| CC(=O)NNC(=S)N/C=C/c1c(C)ccc([N+](=O)[O-])c1[N+](=O)[O-] | 99.3% (inactive) |
| NNc1ncnc2c1ncn2C1OC(CO)C(O)C1O (centres undefined) | 54.7% (inactive) |

From PubChem BioAssay (NCI)
